Test results as given in PubChem BioAssay (NCI).
Compounds without any hit were thinned out: in the full panel of roughly 79,000, 15% have a hit. No stated cut-off is given here; in the data, active means growth inhibition above about 70%; inactive means the rest.

What was measured:
[1] = NCI Yeast Anticancer Drug Screen. Data for the rad50 strain (AID 155);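 further: 0% = growth of vehicle-only cultures of the same strain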; settings: S. cerevisiae rad50 strain growth inhibition; at 50.0 µM; stronger effect = higher value
Method in brief: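 DNA repair mutant yeast, compound exposure, growth read-out; inhibition is taken relative to vehicle.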

[2] = NCI Yeast Anticancer Drug Screen. Data for the mec2-1 strain (AID 157); settings: S. cerevisiae mec2-1 strain, at 50.0 µM, stronger effect = higher value
Method in brief: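 Each compound was tested on mec2-1 yeast, a strain altered in DNA damage repair or cell cycle control. Growth inhibition is reported relative to vehicle.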

[3] = NCI Yeast Anticancer Drug Screen. Data for the sgs1 mgt1 strain (AID 161);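 further: 0% = growth of cultures given vehicle only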; settings: S. cerevisiae sgs1 mgt1 strain, at 50.0 µM, stronger effect = higher value
Method in brief: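 Read-out: growth inhibition vs vehicle controls. Cells: mutant yeast strain deficient in DNA damage repair.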

[4] = NCI Yeast Anticancer Drug Screen. Data for the cln2 rad14 strain (AID 165);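 further: 0% = growth equal to vehicle treated cultures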; settings: S. cerevisiae cln2 rad14 strain, at 50.0 µM, stronger effect = higher value
Method in brief: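 Test compounds were added to cln2 rad14 yeast cultures; inhibition of growth was then determined by comparison with vehicle treatment.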

[5] = NCI Yeast Anticancer Drug Screen. Data for the bub3 strain (AID 167); settings: S. cerevisiae bub3 mutant strain, at 50.0 µM, stronger effect = higher value
Method in brief: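 In this screen, a yeast mutant lacking normal mitotic checkpoint function is challenged with compound. Relative growth versus vehicle gives the inhibition value.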

[6] = NCI Yeast Anticancer Drug Screen. Data for the mlh1 rad18 strain (AID 175); settings: S. cerevisiae mlh1 rad18 strain growth inhibition; at 50.0 µM; stronger effect = higher value
Method in brief: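 Inhibition values reflect reduced growth of mutant yeast versus vehicle-treated controls following compound exposure; the mutations affect DNA damage repair.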

Measured: growth inhibition

NS(=O)(=O)c1ccc(Nc2c3ccccc3nc3c(C(=O)NCCO)cccc23)cc1
inactive: [1] 51.8% | [2] -30.2% | [3] -15.9% | [4] -3.1% | [5] -10.6% | [6] -1.9%

COc1ccc2c(Cl)ccnc2c1OC
inactive: [1] 15.3% | [2] 6.1% | [3] 10.9% | [4] -15% | [5] 23.4% | [6] 21.8%

CCCC(=O)Nc1cn(COC)c(C(=O)N2C[C@@H]3C[C@]34C2=CC(=O)c2[nH]cc(C)c24)n1
inactive: [1] 28.2% | [2] 20.4% | [3] 34.4% | [4] 14.2% | [5] 26.2% | [6] 50.8%

CC(=O)CC(=O)CCC(=O)O
inactive: [1] 30.9% | [2] -20.2% | [3] -0.25% | [4] 7.1% | [5] 13.9% | [6] 32.8%

COC(=O)C[CH2][Ge]([CH3])([CH3])[S]c1ccccc1
inactive: [1] 52.9% | [2] 27.1% | [3] 34.1% | [4] 4.3% | [5] 15.4% | [6] 18.1%

C[Si](C)(C)CSCCO
inactive: [1] -13.7% | [2] -6.45% | [3] -20.8% | [4] -16.1% | [5] -14.7% | [6] -1.6%

c1ccc2c(c1)CNNC2
inactive: [1] 11.3% | [2] -4.4% | [3] -5.55% | [4] 11.3% | [5] 15.8% | [6] -8.1%

CC1=CC2CC(C)C1(C)CCc1ccoc12 (centres undefined)
inactive: [1] 2.8% | [2] -11.7% | [3] -2.8% | [4] 6.75% | [5] 9.85% | [6] 4.7%

NC(=O)CCCCCCCCCCBr
inactive: [1] 15.6% | [2] 21.2% | [3] 8.85% | [4] 20.2% | [5] 22.8% | [6] 42.3%

Cc1nnc2c3nccnc3c(Cl)nn12
inactive: [1] 20.8% | [2] 25% | [3] 56.3% | [4] 20.3% | [5] 9% | [6] 24.1%

O=C(NC(=O)c1c(F)cccc1F)Nc1ccc(Br)cc1
inactive: [1] 29.2% | [2] 53.3% | [3] 19.4% | [4] 7.25% | [5] 34.5% | [6] 23.4%

Nc1ncnc2c1ncn2C1OC(C(O)CO)C(O)C1N (centres undefined)
inactive: [1] -15.7% | [2] -0.3% | [3] -13.7% | [4] -14.8% | [5] 0.55% | [6] -23.6%

c1ccc(-c2coc(-c3ccccc3)c2)cc1
inactive: [1] -16.2% | [2] -11.8% | [3] -17.6% | [4] -12.2% | [5] -9.35% | [6] -1.9%

CCOC(=O)C(Br)CN1C(=O)c2ccccc2C1=O (centres undefined)
inactive: [1] 5.5% | [2] -7.1% | [3] -5.35% | [4] 12.6% | [5] 42% | [6] 13.6%

N#CC(c1ccc(O)cc1)N1CCN(C(C#N)c2ccc(O)cc2)CC1 (centres undefined)
inactive: [1] -1.5% | [2] 1% | [3] -33.2% | [4] -26.8% | [5] -25.2% | [6] -43.4%

Cc1ccc(C(=O)CCC(=O)OCC(=O)c2ccc(-c3ccccc3)cc2)cc1
inactive: [1] -7.95% | [2] 11.3% | [3] -1% | [4] 14.8% | [5] -6% | [6] -20.1%

COc1ccc2c(c1)c1c3c(ccc4ncn2c43)N(CCN(C)C)CCN=1
inactive: [1] -27.1% | [2] -26.1% | [3] -9.25% | [4] -6.3% | [5] 1.4% | [6] -37.6%

N#Cc1[nH]cnc1N
inactive: [1] -6.95% | [2] -5.95% | [3] -11.3% | [4] -37.5% | [5] 7.15% | [6] 4.3%

Cn1c(COC(=O)NC2CCCCC2)c(COC(=O)NC2CCCCC2)c2ccc3cc(C=O)ccc3c21
inactive: [1] 5.95% | [2] 7.85% | [3] -14.5% | [4] -3.95% | [5] -10.4% | [6] -27.3%

CCC(CCC(=O)c1ccccc1)[N+](=O)[O-] (centres undefined)
inactive: [1] -3.65% | [2] -14.8% | [3] -5.7% | [4] -8.5% | [5] 13.8% | [6] 7.2%

Cc1ccc2ccccc2c1Br
inactive: [1] -4.55% | [2] -0.85% | [3] 1.6% | [4] -14.8% | [5] -3.2% | [6] -8.55%

O=C(c1cccnc1)c1cc(-c2ccccn2)c(=O)n2ccccc12
inactive: [1] 0.7% | [2] 1.95% | [3] -13.6% | [4] -1.05% | [5] -15.8% | [6] -36.6%

COC(=O)C(CC(=O)Nc1ccc(C)cc1)C(=O)C(=O)Nc1c(C(C)C)cccc1C(C)C (centres undefined)
inactive: [1] -43.4% | [2] -17.8% | [3] -7.5% | [4] 6.1% | [5] -9.9% | [6] -25.2%

C1CCC2(CC1)CCCN2
inactive: [1] 7.15% | [2] 3.35% | [3] 1.4% | [4] -3.5% | [5] -1.75% | [6] 6.35%

CCN(CC)C(=O)Cn1c(C)cc2ccccc21
inactive: [1] -18.1% | [2] -18.1% | [3] 7.9% | [4] -2.75% | [5] 8% | [6] -13.6%

CCCCCC1OCC(C)(C)C(C(C)C)O1 (centres undefined)
inactive: [1] -0.2% | [2] -23.9% | [3] -12.7% | [4] 0.95% | [5] -13.6% | [6] 8.55%

CSc1nc(NC2OC(CO)C(O)C(O)C2O)c(Br)c(=O)n1C (centres undefined)
inactive: [1] 0.4% | [2] -1.7% | [3] -6.3% | [4] -8.75% | [5] -2.75% | [6] 20.1%

OCc1ccccc1C1CSCSC1
inactive: [1] -7.2% | [2] -29.1% | [3] -37.5% | [4] -30.9% | [5] -21.4% | [6] -12.2%

Cn1c(C2CCc3cc(O)ccc3C2)cccc1=O (centres undefined)
inactive: [1] -26.8% | [2] 13.1% | [3] -4.25% | [4] -19.6% | [5] 14.7% | [6] -4.35%

O=C(NCc1ccccc1)C(O)c1ccccc1 (centres undefined)
inactive: [1] 25.2% | [2] 4.8% | [3] -1.25% | [4] 0.6% | [5] 8.2% | [6] 12.7%

COC1/C=C/OC2(C)Oc3c(C)c(OC(C)=O)c4c(c3C2=O)C(=O)C=C(NC(=O)/C(C)=C\C=C\C(C)C(OC(C)=O)C(C)C(O)C(C)C(OC(C)=O)C1C)C4=O (centres undefined)
inactive: [1] 13.6% | [2] 20.7% | [3] 26.1% | [4] 21.6% | [5] 9.45% | [6] 42.9%

O=C(Nc1ccccc1SC(=O)OCc1ccccc1)OCc1ccccc1
inactive: [1] 30.2% | [2] 4.8% | [3] 11.6% | [4] 38.6% | [5] 1.95% | [6] 1.3%

O=C1C(Cl)C(c2ccccc2)N1n1cnc2ccccc2c1=O (centres undefined)
inactive: [1] -16.2% | [2] -2.15% | [3] -24.1% | [4] -3.3% | [5] 3.9% | [6] -12.7%

CC(=O)N(C)CCc1c[nH]c2ccccc12
inactive: [1] -18.4% | [2] -37.5% | [3] -33.9% | [4] 13.2% | [5] 9.85% | [6] -4.8%

CN1CCC(O)(c2ncc(Br)c3ccccc23)CC1
inactive: [1] 17.1% | [2] -7.8% | [3] 24.9% | [4] 10.8% | [5] 11.2% | [6] 39.6%

COc1ccc(OC)c(NC(=O)c2ccc(Cl)c(Cl)c2)c1
inactive: [1] -0.5% | [2] 14.3% | [3] 5.45% | [4] -9.25% | [5] 13.6% | [6] 0.85%

CCCCCCCCCCCCCCCCS(=O)(=O)N/N=c1\cc(-c2ccccc2Cl)c2ccccc2n1C
inactive: [1] -0.15% | [2] -16.9% | [3] 1.95% | [4] 6.45% | [5] -11.1% | [6] 3.35%

NC(=O)N/N=C(/c1nc2ccc([N+](=O)[O-])cc2[nH]c1=O)C(O)c1ccco1 (centres undefined)
inactive: [1] 5.35% | [2] -9.65% | [3] -11.1% | [4] 19.8% | [5] -19% | [6] 3.5%

CCOC(=O)c1nc2ccc(C(F)(F)F)cc2nc1NCc1ccc(OC)cc1
inactive: [1] 4.6% | [2] 9.8% | [3] -1.15% | [4] 17.2% | [5] 5.15% | [6] -15.7%
